Mito fusion act – blocks mitochondrial division or promotes mitochondrial fusion; S. cerevisiae fusion-defective mutant growth rescue, CellTiterGlo 48 h; 0.23% of 320,000 active; Potency, µM (doses to about 46.1 µM), for the others: at the highest dose growth rescue (activation), usual class: activators; also: % of control where 0% means no effect; nearly all actives have a fitted effect of over 45% in size
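Read-out: ATP-based luminescence (CellTiterGlo, 10 min ambient) reporting growth of fusion-defective ts yeast after 48 hours at 37C on glycerol/ethanol YPEG medium in the presence of compound.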
PKM2 activator – activators of human pyruvate kinase M2; Potency, µM (highest dose often 57.5 µM), without a hit: at the highest dose activation, usual class: activators; 0.34% of 260,000 active; P14618; purified PKM2, Kinase-Glo ATP luminescence, activation; response scale: 0% is enzyme alone, no compound; also: % is scaled to controls: 0 for no effect and ±100 for the full control effect; nearly all actives have a fitted effect of over 55% in size
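Purified hPK-M2 (>95% pure) converted ADP (0.1 mM final) to ATP with 0.5 mM PEP in 50 mM imidazole pH7.2, KCl, MgCl2, Tween 20, BSA; 1 h at room temperature. ATP detected by Kinase-Glo luminescence.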
GLS inh – glutaminase GLS (human) inhibition; GLS enzymatic activity, qHTS titration; 0.21% of 410,000 active; AID 624170; Potency, µM (highest dose often 45.5 µM), for inactives: at the top dose activity change, negative = inhibition, most hits filed as inhibitors; also: % is scaled to controls: 0 for no effect and ±100 for the full control effect
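hKGA in 45 mM KH2PO4 pH 8.2, 0.02% Tween-20 with pin-transferred compounds; 1 mM L-glutamine (stock) plus glutamate oxidase/HRP/Amplex Red coupling added. Fluorescence read initially and after 30 min at RT.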
PLK1 PBD inh – inhibitors of human PLK1 polo-box domain binding; Plk1 PBD binding of FITC phosphopeptide, fluorescence polarization; Potency, µM, for the others: max response, negative = inhibition, actives largely listed as inhibitors; 2.8% of 360,000 active; AID 720504; also: series mostly up to about 57 µM; % is scaled to controls: 0 for no effect and ±100 for the full control effect; nearly all actives have a fitted effect of over 65% in size
VDR inh – vitamin D3 receptor (human) inhibition. VDR-SRC2-3 peptide fluorescence polarization, 2 h. Potency, µM, inactives show max response, negative = inhibition, usual class: inhibitors. 0.93% of 400,000 active; also: % is scaled to controls: 0 for no effect and ±100 for the full control effect
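Measured by FP: displacement of SRC2-3 coactivator peptide from VDR by library compounds, following a two-hour ambient incubation.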
GCN5L2 inh – inhibitors of human GCN5L2 histone acetyltransferase; Q92830; GCN5L2 HAT assay, ThioGlo1 CoA-SH fluorescence; Potency, µM (titrated, usually from 58.9 µM), for inactives: at the highest dose activity change, negative = inhibition, hits mostly inhibitors; 0.21% of 390,000 active; AID 504327; also: % is scaled to controls: 0 for no effect and ±100 for the full control effect
Target sequence (Q92830 whole entry, looked up): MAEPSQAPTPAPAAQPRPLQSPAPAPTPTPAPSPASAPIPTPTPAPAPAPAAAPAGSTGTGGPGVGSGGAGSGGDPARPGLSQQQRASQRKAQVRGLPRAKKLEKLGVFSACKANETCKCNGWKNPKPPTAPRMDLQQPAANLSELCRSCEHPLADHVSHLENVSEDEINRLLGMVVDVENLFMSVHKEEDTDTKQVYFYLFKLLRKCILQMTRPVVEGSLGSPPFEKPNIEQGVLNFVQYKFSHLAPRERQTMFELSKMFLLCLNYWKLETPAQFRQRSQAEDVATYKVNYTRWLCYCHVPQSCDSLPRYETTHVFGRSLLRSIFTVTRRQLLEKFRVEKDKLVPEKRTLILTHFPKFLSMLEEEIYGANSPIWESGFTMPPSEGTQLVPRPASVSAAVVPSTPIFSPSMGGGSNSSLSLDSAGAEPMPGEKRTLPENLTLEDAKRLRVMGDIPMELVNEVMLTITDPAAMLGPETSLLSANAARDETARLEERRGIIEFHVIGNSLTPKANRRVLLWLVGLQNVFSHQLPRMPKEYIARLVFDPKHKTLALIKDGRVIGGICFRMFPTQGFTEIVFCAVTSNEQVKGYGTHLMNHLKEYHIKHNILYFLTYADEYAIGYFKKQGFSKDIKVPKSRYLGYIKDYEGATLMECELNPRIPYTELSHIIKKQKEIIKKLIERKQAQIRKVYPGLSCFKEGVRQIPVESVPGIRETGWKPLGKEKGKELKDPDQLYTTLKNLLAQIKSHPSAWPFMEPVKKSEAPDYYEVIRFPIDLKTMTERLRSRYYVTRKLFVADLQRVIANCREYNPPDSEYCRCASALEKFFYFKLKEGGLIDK
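Fluorescence readout, Ex340nm/Em540nm: ThioGlo1 (50uM final) reacts with free CoA thiol released as 20nM GCN5L2 acetylates H3(1-25) peptide (75uM) using acetyl-CoA (70uM). Compound and enzyme sat 15 min beforehand; 20 min room-temperature reaction.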
An asterisk follows results filed as active; ! = not confirmed by another sample; [ ] = remark or other dose. This is a sample that favours compounds with a hit; in the whole collection about 3.4% have one here. Calls follow the shape of the dose curve; as a rule, active = well fitted curve in the direction sought with a large enough effect; inconclusive = small, poorly fitted or top-dose-only effect, or another doubt; inactive = no such curve, though single readings can be large; an effect the other way counts as inactive or inconclusive. Potency is read from the fitted curve at half-maximal effect.

What do the screens show for `CCCC1COC(Cn2cncn2)(c2ccc(Cl)cc2Cl)O1` (centres undefined)?
Mito fusion act: inconclusive; PKM2 activator: -2.1%; GLS inh: -0.5%; PLK1 PBD inh: -12.9%; VDR inh: 50.1µM*!; GCN5L2 inh: -5.7%

Results for C=CCn1c(CSc2ccccc2[N+](=O)[O-])n[nH]c1=S ?
Mito fusion act: -17.3%; GLS inh: inconclusive; PLK1 PBD inh: 11.9µM*; VDR inh: inconclusive; GCN5L2 inh: -19.5%

How did CN[C@H]1C[C@@H](N)[C@H](O)[C@@H](O[C@@H]2O[C@H](CO)[C@H](O)[C@@H]3O[C@]4(O[C@@H]23)O[C@H]([C@@H](N)CO)[C@H](O)[C@@H](O)[C@H]4O)[C@@H]1O do in these assays?
GLS inh: 1.1%

How did NC(CO)Cc1ccccc1 (centres undefined) do in these assays?
VDR inh: 5.5%; GCN5L2 inh: 40.9%

How did Cc1cccc(N2C(=O)NC(=O)/C(=C\C=C\c3ccco3)C2=O)c1 do in these assays?
Mito fusion act: 0.6%; PKM2 activator: inconclusive; GLS inh: 26.6%; PLK1 PBD inh: inconclusive; VDR inh: inconclusive; GCN5L2 inh: -6.0%

How did CC(C)C(C)/C=C/C(C)C1CCC2C3=CC=C4CC(O)CCC4(C)C3CCC21C (centres undefined) do in these assays?
VDR inh: inconclusive; GCN5L2 inh: -6.7%

What do the screens show for `Cc1oc(-c2ccccc2)nc1CN1C(=O)CN=C(c2ccccc2)c2ccccc21`?
Mito fusion act: 12.6µM*; PKM2 activator: 0.6%; GLS inh: -1.2%; PLK1 PBD inh: 5.0%; VDR inh: -7.1%; GCN5L2 inh: -5.0%

What do the screens show for `Oc1ccc2c3c1O[C@H]1[C@@H](O)C=CC4[C@@H](C2)NCC[C@@]341` (some centres undefined)?
GLS inh: -7.1%

Results for CN1CC[C@@]2(c3cccc(O)c3)Cc3nc4ccccc4cc3C[C@H]2C1 ?
VDR inh: 1.8%; GCN5L2 inh: -15.0%[0.501 µM]

How did CN1C(=O)/C(=C\c2ccc(N3CCCCCC3)cc2)C(=O)NC1=S do in these assays?
Mito fusion act: 5.5%; PKM2 activator: -0.3%; GLS inh: -0.3%; PLK1 PBD inh: 2.12µM*; VDR inh: inconclusive; GCN5L2 inh: -3.6%

What do the screens show for `COc1cc2c(c(OC)c1OC)-c1ccc(OC)c(=O)cc1[C@@H](NC=O)CC2`?
VDR inh: 15.5%; GCN5L2 inh: inconclusive

How did Cc1ccc2cc(C=C(C#N)C#N)c(Cl)nc2c1 do in these assays?
Mito fusion act: -1.4%; PKM2 activator: -1.4%; GLS inh: 68.3%; PLK1 PBD inh: 8.44µM*; VDR inh: 35.5µM*; GCN5L2 inh: -4.1%

What do the screens show for `CC[C@H](C)/C=C(C)/C=C/C1=CC2=C(Cl)C(=O)[C@@](C)(OC(C)=O)C(=O)C2=CO1`?
GLS inh: -0.5%; PLK1 PBD inh: 1.06µM*; VDR inh: 39.8µM*

Results for CCOP(=S)(OCC)SCC(=O)NC(C(=O)O)C(C)C (centres undefined) ?
Mito fusion act: -3.9%; PKM2 activator: -3.3%; GLS inh: inconclusive; PLK1 PBD inh: -3.2%; VDR inh: 4.1%; GCN5L2 inh: 1.5%

Results for CCCCCCCCCC[n+]1cccc([C@@H]2CCCN2C)c1 ?
VDR inh: -22.2%; GCN5L2 inh: 8.91µM*

What do the screens show for `CC(=O)O[C@H]1[C@H]2[C@@H](OC(=O)Cc3ccccc3)[C@@H](C)C[C@]2(OC(C)=O)C(=O)/C(C)=C/[C@@H]2[C@H](CC[C@@]13CO3)C2(C)C`?
VDR inh: 6.1%; GCN5L2 inh: 6.1%

Results for CC(C)Oc1cccc(NC(=O)c2ccccc2C(F)(F)F)c1 ?
GLS inh: -7.9%[99.4 µM]

How did O=C(NCc1ccco1)c1ccc(Cn2c(=O)c3ccccc3n(Cc3cccc(F)c3)c2=O)cc1 do in these assays?
Mito fusion act: 1.5%; PKM2 activator: 8.1%; GLS inh: -3.1%; PLK1 PBD inh: 15µM*; VDR inh: inconclusive; GCN5L2 inh: -2.7%

How did Cc1nn(-c2ccccc2)c(Cl)c1C1C(C#N)=C(N)Oc2c1c(=O)oc1ccccc21 (centres undefined) do in these assays?
Mito fusion act: 29.7%; PKM2 activator: -13.0%; GLS inh: 4.8%; PLK1 PBD inh: -0.5%; VDR inh: -8.2%; GCN5L2 inh: -3.5%

Results for O=C1NC(=O)N(c2cccc(F)c2)C(=O)/C1=C/c1ccc(N2CCOCC2)cc1 ?
Mito fusion act: 4.3%; PKM2 activator: 2.8%; GLS inh: -10.3%; PLK1 PBD inh: 11.9µM*; VDR inh: -26.6%; GCN5L2 inh: inconclusive

What do the screens show for `Cc1ccc(N2C(=O)NC(=O)/C(=C\C=C\c3ccco3)C2=O)cc1C`?
Mito fusion act: -1.3%; PKM2 activator: inconclusive; GLS inh: 0.5%; PLK1 PBD inh: 1.5µM*; VDR inh: inconclusive; GCN5L2 inh: -13.7%

What do the screens show for `O=C(Oc1ccc(Cl)cc1)N1CCOCC1`?
Mito fusion act: 0.5%; PKM2 activator: -1.4%; GLS inh: inconclusive; PLK1 PBD inh: 10.6µM*; VDR inh: 79.4µM*; GCN5L2 inh: 0.8%

How did NC(=O)CF do in these assays?
VDR inh: 0.7%; GCN5L2 inh: -4.1%

Results for C[C@@H]1C[C@@H]2[C@H]([C@H]3C=C(COC(=O)c4ccccc4)[C@@H](O)[C@]4(O)[C@@H](O)C(OC(=O)c5ccccc5)=C[C@@]14C3=O)C2(C)C ?
VDR inh: -4.7%; GCN5L2 inh: 18.5%

What do the screens show for `O=C1NCN(c2ccccc2)C12CCNCC2`?
Mito fusion act: -7.5%; PKM2 activator: -4.1%; GLS inh: 3.5%; PLK1 PBD inh: -2.0%; VDR inh: -6.1%; GCN5L2 inh: 1.1%

Results for CCn1ccnc1CN1CCCC(C(=O)c2cccc(C(F)(F)F)c2)C1 (centres undefined) ?
Mito fusion act: -3.8%; PKM2 activator: -0.1%; GLS inh: -2.4%; PLK1 PBD inh: -14.7%; VDR inh: -1.4%; GCN5L2 inh: 0.2%

How did Cc1ccc(-n2ncc(C(=O)N3CCN(c4ccc(Cl)cc4)CC3)c2C2CCN(C(=O)OC(C)(C)C)CC2)c(C)c1 do in these assays?
GLS inh: 10.5%; VDR inh: 3.3%; GCN5L2 inh: inconclusive

How did CCOC(=O)N(C)C(=O)CSP(=S)(OCC)OCC do in these assays?
VDR inh: 50.1µM*; GCN5L2 inh: 0.0%

What do the screens show for `O=C1NCN(c2ccccc2)C12CCN(CC1COc3ccccc3O1)CC2` (centres undefined)?
Mito fusion act: 20.6µM*; GLS inh: 17.0%; VDR inh: 8.3%; GCN5L2 inh: -2.9%
